High-throughput results as filed in PubChem BioAssay.
mIDH1 inhibitor: qHTS for Inhibitors of mutant isocitrate dehydrogenase 1 (IDH1): qHTS. Potency, µM (top dose mostly 76.6 µM), most hits filed as inhibitors. 0.093% of 390,000 active. IDH1-R132H enzyme, NADPH consumption, diaphorase/resazurin fluorescence; active means well fitted inhibition curve with a large enough effect; inconclusive means small, poorly fitted or top-dose-only effect; inactive means no such curve, though single readings can be large or run the other way; further: nearly all actives have a fitted effect of over 65% in size
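IDH1-R132H (0.5 ug/mL) preincubated 30 min with compound, then NADPH (0.016 mM) and alpha-KG (2 mM) added; 80 min at RT, pH 7.5. Remaining NADPH coupled via diaphorase/resazurin to fluorescence (540/590 nm); concentration-response curves normalized to no-enzyme control.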
Menin-MLL TR inh: qHTS Assay for Inhibitors Targeting the Menin-MLL Interaction in MLL Related Leukemias: Competition With Texas Red Labeled MLL-derived Mutant Peptide. 0.23% of 270,000 active. Potency, µM (highest dose often 61.6 µM), most hits filed as inhibitors. Menin + Texas Red MLL mutant peptide, fluorescence polarization. AID 1768, 2009. O00255; active means well fitted inhibition curve with a large enough effect in the polarisation, with a control signal flat, not every such curve was filed as active; inconclusive means small, poorly fitted or top-dose-only effect, or effect the other way, or a change in a side signal; inactive means no such curve, though single readings can be large or run the other way; the % refers to the polarisation
Target sequence (O00255 whole entry, looked up): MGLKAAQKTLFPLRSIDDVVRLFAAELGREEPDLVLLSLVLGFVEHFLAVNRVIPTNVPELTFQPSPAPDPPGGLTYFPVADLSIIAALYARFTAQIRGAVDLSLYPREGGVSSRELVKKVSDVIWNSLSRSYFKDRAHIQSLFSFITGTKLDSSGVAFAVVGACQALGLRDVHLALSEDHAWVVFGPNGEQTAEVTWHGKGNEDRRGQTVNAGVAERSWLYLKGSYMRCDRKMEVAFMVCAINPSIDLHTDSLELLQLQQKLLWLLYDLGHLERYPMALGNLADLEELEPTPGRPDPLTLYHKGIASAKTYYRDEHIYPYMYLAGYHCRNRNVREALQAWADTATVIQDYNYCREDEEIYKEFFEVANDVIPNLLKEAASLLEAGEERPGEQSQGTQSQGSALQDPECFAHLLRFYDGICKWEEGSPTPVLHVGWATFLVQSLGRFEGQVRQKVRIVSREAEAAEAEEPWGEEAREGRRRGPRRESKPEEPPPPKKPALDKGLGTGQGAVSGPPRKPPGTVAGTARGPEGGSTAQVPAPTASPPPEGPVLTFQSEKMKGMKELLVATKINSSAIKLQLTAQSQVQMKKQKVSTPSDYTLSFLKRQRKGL
CXXC DNA block: qHTS Fluorescence Polarization Assay for Inhibitors of MLL CXXC domain - DNA interaction; Histone-lysine N-methyltransferase 2A (Homo sapiens), Q03164; Potency, µM (top dose mostly 115 µM), actives largely listed as inhibitors; MLL-CXXC / FITC-HOXA9 DNA fluorescence polarization; 0.037% of 290,000 active; active means well fitted inhibition curve with a large enough effect in the polarisation, with a control signal flat, not every such curve was filed as active; inconclusive means small, poorly fitted or top-dose-only effect, or effect the other way, or a change in a side signal; inactive means no such curve, though single readings can be large or run the other way; the % refers to the polarisation
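Fluorescence polarization: 7 uM MLL-CXXC (stock) preincubated 5 min with compounds, then 50 nM fluorescein-HOX-A9 DNA (stock) added; 30 min ambient. Buffer 50 mM Tris-HCl pH 7.5, 50 mM NaCl, 1 mM DTT, 0.05% BSA.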
LDHA block: qHTS assay for inhibitors of human lactate dehydrogenase; activity change, % (values are at about 110 or 230 µM); purified LDHA, NADH/diaphorase-resazurin fluorescence; hits give low values; AID 1347041, 2019; 0.15% of 480,000 active; L-lactate dehydrogenase A chain (Homo sapiens), P00338; in the data active means activity change below about -30%; inconclusive means mostly about -25% to -30%
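LDH5 2 nM; NADH 0.06 mM, pyruvate 0.2 mM; 200 mM Tris pH 7.4, EDTA, Tween-20; 5 min RT. Detection: diaphorase 0.133 mg/mL + resazurin 37 µM, fluorescence ex540/em590 at 0 and 20 min; normalized to enzyme-free and DMSO wells.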
pAkt inh: HTS Assay for Inhibitors of Akt Phophorylation: Primary Screen. 0.32% of 360,000 active. AID 651550, 2012. Neuro2A IGF-stimulated pAkt S473 HTRF, 20 min; hits give low values. activity change, % for hits at 50 µM; in the data active means activity change below about -80%; inconclusive means mostly about -51% to -80%
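Neuro2A cells in DMEM with 0.5% FBS, overnight at 37 deg C, given compound at single 50 µM final, then IGF (6 nM final) for 20 min at 37 deg C. Lysed; phospho-Akt Ser473 by HTRF after 24 h, 665/615 ratio.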
Menin-MLL FL inh: qHTS Assay for Inhibitors Targeting the Menin-MLL Interaction in MLL Related Leukemias: Competition With Fluorescein Labeled MLL-derived Peptide. Fluorescence polarization, fluorescein-MLL peptide displacement from menin. 290,000 tested, under 10 active. FP activity change, % at 61.4 µM; active means well fitted curve in the direction sought with a large enough effect in the polarisation, not every such curve was filed as active; inconclusive means small, poorly fitted or top-dose-only effect, or effect the other way, or a change in a side signal; inactive means no such curve, though single readings can be large or run the other way; the % refers to the polarisation
Numbers stand for hits; n = inactive; u = inconclusive; x = not tested or not shown. Only some compounds are listed: those with a hit (about 0.54% of all), similar ones and a draw of the others.

SMILES	mIDH1 inhibitor	Menin-MLL TR inh	CXXC DNA block	LDHA block	pAkt inh	Menin-MLL FL inh
CN(C)C(=O)CCS(=O)(=O)Cc1coc(-c2ccc(F)cc2)n1	x	x	x	-34.1	x	x
O=C(NC(=S)NCCN1CCOCC1)c1ccc(F)cc1	n	n	n	n	n	n
CC(C)Sc1nc2c(c(=O)[nH]c(=O)n2C)n1CCCc1ccccc1	x	x	x	n	x	x
CCN1CCN(CC(=O)Nc2c(OC)cccc2OC)CC1	n	n	n	-31	n	n
O=C(NCc1cccs1)N[C@@H](Cc1ccccc1)C(=O)O	n	n	n	n	n	n
CCn1cc(S(=O)(=O)Nc2cccc(F)c2)cn1	x	x	x	n	x	x
CCOc1ccc2c(c1)CN(C(=O)CCc1ncc(-c3ccccc3)o1)CC2	x	x	x	n	x	x
CC1C(c2cccs2)=[N+]([O-])C(C)(c2ccccc2)N1O (configuration not stated)	x	x	x	n	x	x
O=C1C(=Cc2cn(-c3ccccc3)nc2-c2ccc(OCc3ccccc3F)cc2)SC(=S)N1CCS(=O)(=O)O	x	x	x	-33.7	n	x
O=c1c2ccccc2sn1-c1ccccc1	n	n	n	u	-107%	n
CC(CCC(C)C(C)(C)C)[C@@H]1CC[C@H]2C3C[C@H](OS(O)(=S)=S)[C@H]4C[C@H](OS(O)(=S)=S)[C@@H](OS(O)(=S)=S)C[C@]4(C)[C@H]3CC[C@]12C (some centres not stated) (tested in a mixture with another compound)	u	x	x	-94.0	n	x
O=C(Nc1cc(Cl)ccc1F)C12CC3CC(CC(C3)C1)C2	x	x	x	n	x	x
COc1ccc(NC(=O)COc2coc(CN3CCSCC3)cc2=O)cc1	x	x	x	n	x	x
CCc1nnc(NC(=O)CCc2ccc(-c3ccc(C)cc3)o2)s1	x	x	x	n	x	x
O=C(NCc1ccc(OCC(F)(F)F)cc1)C1CCN(c2nc3ccccc3o2)CC1	x	x	x	n	x	x
NS(=O)(=O)c1ccc(O)c(NC(=O)c2ccc([N+](=O)[O-])cc2)c1	n	n	n	-57	n	n
O=C1ON=C(c2ccc(Cl)c([N+](=O)[O-])c2)/C1=C/c1cccc([N+](=O)[O-])c1O	n	x	x	-31	n	x
COc1ccccc1NC(=O)CCCCCN1C(=O)c2cccc([N+](=O)[O-])c2C1=O	n	n	n	n	n	n
CCCOC(=O)c1ccc(NC(=O)NC(c2cccc(F)c2)c2nccn2C)cc1 (configuration not stated)	x	x	x	n	x	x
CCOC(=O)N1CCN(C(=O)Cc2ccc(-n3c(=O)[nH]c4ccccc4c3=O)cc2)CC1	n	n	n	n	-109%	n
Cc1cc(C(=O)CSc2ccc(Br)cc2)c(C)[nH]1	x	x	x	n	x	x
O=Cc1cc(F)ccc1N1CCOCC1	x	x	x	n	x	x
COc1cccc(-n2nc3c(-n4ncc(C#N)c4N)nnc(C)c3c2C)c1	n	n	n	n	-123.1%	n
COC(=O)c1ccccc1OCCOc1ccccc1C(=O)OC	n	n	n	n	n	n
CCc1cccc2c(C(=O)Cn3cc(S(=O)(=O)N4CCCC4)ccc3=O)c[nH]c12	x	x	x	n	x	x
SMILES	mIDH1 inhibitor	Menin-MLL TR inh	CXXC DNA block	LDHA block	pAkt inh	Menin-MLL FL inh
CCn1c2ccccc2c2cc(/C=C3/C=Cc4ccccc43)ccc21	x	x	x	-55	x	x
c1ccc(-c2cnnc(SCc3cn4cccnc4n3)n2)cc1	n	n	n	n	-112%	n
Cc1ccn2c(Nc3ccc4c(c3)OCO4)c(-c3ccccn3)nc2c1	n	35µM	u	n	n	u
CN(C)S(=O)(=O)c1cccc(-n2sc3ccccc3c2=O)c1	n	n	n	-43	n	n
O=C(O)c1cnc(-c2ccccc2)nc1Sc1ccccc1Cl	n	u	u	-31	n	n
S=c1[nH]nc(COc2ccccc2)n1Cc1ccccc1	n	n	n	n	n	n
CC(=O)[C@@]1(O)Cc2c(O)c3c(c(O)c2[C@H](O[C@H]2C[C@H](N)[C@H](O)[C@H](C)O2)C1)C(=O)c1ccccc1C3=O	x	x	x	n	x	x
Cc1ccc(NC(=O)Cn2c(=O)n(CCCCC(=O)NCc3ccco3)c(=O)c3ccccc32)cc1	n	n	n	n	-113%	n
O=C(O)c1cnc(-c2ccccc2)nc1Sc1ccc(Cl)cc1	n	u	n	n	n	n
Cc1ccc(S(=O)(=O)NC2CCCCCCC2)cc1	n	n	n	n	n	n
COc1ccc2nc(NC(=O)c3ccoc3C)sc2c1	n	n	n	n	-110%	n
O=C(COc1ccc2c(c1)OCO2)Nc1ccc2c(c1)oc1ccccc12	n	u	n	n	-96.1%	n
CCN(CC)c1ccc(C(=O)Nc2cccc(F)c2)cc1	n	u	n	n	-115%	n
Cc1oc2cc(OC(=O)c3ccc4c(c3)OCO4)ccc2c(=O)c1-c1ccccc1	x	x	x	-30.3	x	x
O=C(NCCN1CCOCC1)c1ccc(F)cc1	n	x	n	n	-101%	n
O=c1c2ccccc2sn1-c1ccccc1F	n	x	x	-52	n	x
O=C(Nc1cccc(Cl)c1)Nc1nnc([C@H]2C[C@H](O)[C@@H](CO)O2)s1	x	x	x	-30	n	x
CCOc1ccc(Cn2c(O)cc(=O)[nH]c2=O)cc1	n	u	n	n	-117%	n
O=c1[nH]c(/C=C/c2ccccc2Cl)c([N+](=O)[O-])c(=O)[nH]1	n	n	n	n	n	n
O=C(Nc1cc(C(F)(F)F)ccc1-n1cncn1)c1ccc(Cl)cc1	n	n	n	n	-91.1%	n
CC(C)CCn1c(N2CCN(Cc3ccccc3F)CC2)nc2c1c(=O)[nH]c(=O)n2C	x	x	x	n	x	x
C=CCn1c(-c2csc(-c3ccccc3)n2)n[nH]c1=S	n	n	n	n	-106%	n
O=C(NCc1ccccn1)c1ccc(CS(=O)(=O)Cc2ccc(Cl)cc2)o1	n	n	n	n	-126%	n
CC(=O)NC1=NN(C(C)=O)C2(S1)C(=O)N(C)c1ccc(F)cc12 (configuration not stated)	x	x	x	n	x	x
CC1CCN(C(=S)NC(=O)c2ccc(C(C)(C)C)cc2)CC1	n	n	n	n	n	n
COCCNC(=O)C(c1ccc(C)o1)N(C(=O)c1snc(C(N)=O)c1N)c1ccc(C)cc1 (configuration not stated)	n	n	n	n	n	n
COC(=O)c1cccc(NC(=O)NCc2cccn2Cc2ccccc2)c1	x	x	x	n	x	x
